A short description of assay [1]: optical density shifts of acrAB sulA E. coli – strain DRC41, OD650, 48 h, E. coli filamentation inducer project, primary screen (AID 1152).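 Note: E. coli MC1000 strain DRC41 lacking acrAB efflux pump and sulA.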 The following applies: higher = more signal, called active from +8 up or from −8 down.
Assay [2] in a line: probe aLefty1 binding on compound microarray – biochemical, small-molecule microarray, 635/667 nm fluorescence, primary screen (AID 1153).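 Note: score merges spot fluorescence with signal-to-noise ratio from the scanned slide images.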 The following applies: higher = more signal.
A short description of assay [3]: plasmodial surface anion channel blockers, osmotic lysis – cell-based, P. falciparum Indochina, OD700, 1 h, primary screen (AID 1154). The conditions noted are these: P. falciparum Indochina infected RBC osmotic lysis, higher = more signal, called active from +8 up or from −8 down.
Assay [4] is described as follows: plasmodial surface anion channel blockers, osmotic lysis – cell-based, P. falciparum Indochina, OD700, 2 h, primary screen (AID 1155).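 Note: lysis reports solute entry through the parasite surface anion channel PSAC.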 The following applies: P. falciparum Indochina infected erythrocytes, higher = more signal, called active from +8 up or from −8 down.
Assay [5] in a line: changes in parasitized red cell lysis, either direction – P. falciparum Indochina, OD700, 3 h, PSAC antagonist project, primary screen (AID 1156). The conditions noted are these: P. falciparum-infected erythrocytes, osmotic lysis, higher = more signal, called active from +8 up or from −8 down.
Assay [6] is described as follows: plasmodial surface anion channel blockers, osmotic lysis – cell-based, P. falciparum Indochina, OD700, 18 h, primary screen (AID 1157). The conditions noted are these: P. falciparum Indochina infected erythrocytes, osmotic lysis OD700, 18 h; higher = more signal, called active from +8 up or from −8 down.
Assay [7] is described as follows: S6 kinase pathway phospho-S6 level changes – cell-based, A549, cytoblot, luminescence, serum-stimulated, primary screen (AID 1158).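 Note: serum-stimulated A549 lung adenocarcinoma cells; signal is phosphorylated S6 detected by cytoblot immunostaining with HRP secondary.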 The following applies: 5 h, higher = more signal.
Assay [8] has as its target NADPH oxidase 2 (Homo sapiens) (UniProt P04839). The assay can be described thus: compounds shifting NOX2 Amplex Red fluorescence – cell-based, HEK293-NOX2, PMA-stimulated, NOX inhibitor project, primary screen (AID 1159). Note: test concentration not given here. The conditions noted are these: 45 min, higher = more signal, called active from +8 up or from −8 down.
Assay [9] concerns the target NADPH oxidase 4 (Homo sapiens) (UniProt Q9NPH5). The experiment in a line: compounds shifting NOX4 Amplex Red fluorescence – cell-based, HEK293-NOX4, tetracycline-induced, NOX inhibitor project, primary screen (AID 1160). The conditions noted are these: HEK293-NOX4, Amplex Red H2O2 fluorescence, 45 min; higher = more signal, called active from +8 up or from −8 down.
For assay [10], the target named is NADPH oxidase 5 (Homo sapiens) (UniProt Q96PH1). The experiment in a line: compounds shifting NOX5 Amplex Red fluorescence – cell-based, HEK293-NOX5, NOX inhibitor project, primary screen (AID 1161). The conditions noted are these: HEK293-NOX5, ionomycin, 45 min, higher = more signal.
Assay [11] in a line: compound effects on lung adenocarcinoma cell viability – A549, calcein-AM fluorescence, 48 h, basal, profiling panel (AID 1162). Note: test concentration not given here. The conditions noted are these: higher = more signal.
Assay [12] in a line: compound effects on differentiated 3T3-L1 adipocyte viability – cell-based, 3T3-L1 adipocytes, calcein-AM fluorescence, 48 h, basal, profiling panel (AID 1163). Note: test concentration not given here. The conditions noted are these: 3T3-L1 adipocytes viability, higher = more signal.
Assay [13] is described as follows: compound effects on hepatocellular carcinoma cell viability – HepG2, calcein-AM fluorescence, 48 h, basal, profiling panel (AID 1164). Note: test concentration not given here. The conditions noted are these: higher = more signal.
Assay [14] in a line: compound effects on multiple myeloma cell viability – MM1S, calcein-AM fluorescence, 48 h, basal, profiling panel (AID 1165).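 Note: viability of MM1S multiple myeloma cells under basal unstimulated conditions; test concentration not given here.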 The following applies: higher = more signal.
Assay [15] is described as follows: calcein-AM signal in unstimulated myeloma cells – cell-based, calcein-AM fluorescence, 48 h, PK04 Diversity Set, profiling panel (AID 1166).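 Note: cells grown under basal conditions without added stimulus; test concentration not given here.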 The following applies: RPMI8226 myeloma viability, higher = more signal.
A short description of assay [16]: JC-1 mitochondrial signal, unstimulated HepG2 cells – cell-based, JC-1 fluorescence, 24 h, 100 nL compound, profiling panel (AID 1167). Note: test concentration not given here. The following applies: HepG2 mitochondrial potential, higher = more signal.
The nature of assay [17]: JC-1 mitochondrial signal, unstimulated adipocytes – cell-based, JC-1 fluorescence, 3T3-L1 adipocytes, 24 h, 100 nL compound, profiling panel (AID 1168). Note: test concentration not given here. The following applies: JC-1 mitochondrial fluorescence, higher = more signal, called active from +8 up or from −8 down.
Assay [18] is described as follows: JC-1 mitochondrial signal, unstimulated myeloma cells – cell-based, JC-1 fluorescence, RPMI8226, 24 h, 100 nL compound, profiling panel (AID 1169). Note: test concentration not given here. The following applies: JC-1 mitochondrial potential fluorescence, higher = more signal.
Assay [19] in a line: JC-1 mitochondrial signal, unstimulated MM1S myeloma – cell-based, JC-1 fluorescence, 24 h, 100 nL compound, profiling panel (AID 1170). Note: test concentration not given here. The conditions noted are these: MM1S mitochondrial potential, higher = more signal.
A short description of assay [20]: resazurin metabolic signal in A549 cells – cell-based, resazurin fluorescence, 24 h, PK04 Diversity Set, profiling panel (AID 1171). Note: test concentration not given here. The following applies: A549 viability, higher = more signal, called active from +8 up or from −8 down. In general terms: The colour change of resazurin is a common sign of viable cells or microbes.

SMILES strings stand for the structures. The source made the active and inactive calls.

Sequence of NADPH oxidase 2 (Homo sapiens) (P04839 whole entry, looked up): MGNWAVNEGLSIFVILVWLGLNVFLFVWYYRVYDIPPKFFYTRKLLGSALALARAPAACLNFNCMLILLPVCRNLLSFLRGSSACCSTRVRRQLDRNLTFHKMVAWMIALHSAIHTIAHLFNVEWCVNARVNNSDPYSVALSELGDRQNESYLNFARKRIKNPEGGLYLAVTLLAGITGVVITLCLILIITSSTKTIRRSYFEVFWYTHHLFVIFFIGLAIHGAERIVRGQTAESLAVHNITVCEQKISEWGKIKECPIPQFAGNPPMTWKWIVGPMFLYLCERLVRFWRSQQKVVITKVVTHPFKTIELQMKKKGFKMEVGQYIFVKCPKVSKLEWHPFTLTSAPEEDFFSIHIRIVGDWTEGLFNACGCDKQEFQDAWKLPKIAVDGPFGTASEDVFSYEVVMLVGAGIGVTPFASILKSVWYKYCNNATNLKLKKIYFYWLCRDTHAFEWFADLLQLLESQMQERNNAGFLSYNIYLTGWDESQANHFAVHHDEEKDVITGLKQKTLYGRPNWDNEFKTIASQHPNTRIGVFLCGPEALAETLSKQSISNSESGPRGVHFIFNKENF
Sequence of NADPH oxidase 4 (Homo sapiens) (Q9NPH5 whole entry, looked up): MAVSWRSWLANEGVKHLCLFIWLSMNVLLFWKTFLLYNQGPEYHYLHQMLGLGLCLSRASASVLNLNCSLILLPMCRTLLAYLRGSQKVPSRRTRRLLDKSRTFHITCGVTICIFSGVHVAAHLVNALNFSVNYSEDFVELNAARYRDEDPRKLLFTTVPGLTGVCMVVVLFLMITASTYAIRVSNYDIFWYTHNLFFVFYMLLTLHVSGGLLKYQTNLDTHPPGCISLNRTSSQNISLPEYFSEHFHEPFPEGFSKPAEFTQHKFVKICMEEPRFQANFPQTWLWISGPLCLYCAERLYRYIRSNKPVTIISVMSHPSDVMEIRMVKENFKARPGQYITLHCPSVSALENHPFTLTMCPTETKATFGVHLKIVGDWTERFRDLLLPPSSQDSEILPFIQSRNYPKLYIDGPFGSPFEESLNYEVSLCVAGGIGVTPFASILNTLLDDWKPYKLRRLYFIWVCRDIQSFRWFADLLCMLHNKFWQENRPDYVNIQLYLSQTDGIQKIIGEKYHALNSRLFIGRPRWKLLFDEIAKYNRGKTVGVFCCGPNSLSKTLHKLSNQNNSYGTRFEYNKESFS
Sequence of NADPH oxidase 5 (Homo sapiens) (Q96PH1 whole entry, looked up): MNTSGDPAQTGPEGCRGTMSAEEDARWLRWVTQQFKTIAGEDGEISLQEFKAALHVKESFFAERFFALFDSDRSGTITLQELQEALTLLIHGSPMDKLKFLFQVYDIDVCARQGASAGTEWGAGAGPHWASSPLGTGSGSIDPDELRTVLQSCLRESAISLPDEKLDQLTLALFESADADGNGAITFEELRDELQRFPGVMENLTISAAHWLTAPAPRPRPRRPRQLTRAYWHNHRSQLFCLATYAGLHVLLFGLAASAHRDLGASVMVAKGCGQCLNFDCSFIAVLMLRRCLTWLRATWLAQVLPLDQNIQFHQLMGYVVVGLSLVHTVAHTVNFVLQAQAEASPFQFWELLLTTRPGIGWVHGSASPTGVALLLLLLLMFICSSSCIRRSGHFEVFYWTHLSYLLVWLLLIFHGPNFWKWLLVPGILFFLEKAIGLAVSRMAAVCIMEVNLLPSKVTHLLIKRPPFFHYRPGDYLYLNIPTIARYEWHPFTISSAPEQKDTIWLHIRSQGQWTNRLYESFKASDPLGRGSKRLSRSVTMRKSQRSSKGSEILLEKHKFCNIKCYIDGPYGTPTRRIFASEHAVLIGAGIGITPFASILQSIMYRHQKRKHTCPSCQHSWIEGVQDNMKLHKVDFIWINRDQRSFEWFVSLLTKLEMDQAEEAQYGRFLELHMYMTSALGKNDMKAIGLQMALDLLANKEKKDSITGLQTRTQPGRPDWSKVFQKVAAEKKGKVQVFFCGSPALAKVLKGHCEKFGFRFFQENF

For `CCOC(=O)CCN1C(=O)[C@H]2[C@H]3[C@H](O)[C@H](O)CC(=NOCC(C)C)[C@H]3CC[C@H]2C1=O`, the z-score was 0.867 (inactive) in assay [1]; 0.0425 (inactive) in assay [3]; -0.153 (inactive) in assay [4]; 0.298 (inactive) in assay [5]; 0.304 (inactive) in [6]; -0.0487 in [7]. For the same compound, the z-score in [8] was -0.864 (inactive); in assay [9], 0.148 (inactive); in [10], 0.444; in assay [11], 0.0183; in assay [12] it was 0.179; in [13], -0.268. In addition, the z-score was 0.324 in assay [14]; -0.75 in assay [15]; 0.364 in assay [16]; 0.295 (inactive) in assay [17]; -0.324 in assay [18]; -1.03 in assay [19]. Further, the z-score in [20] is -0.86 (inactive). Further, in [2], the composite z-score is -0.0519.

As to `O=C(NN=C1C[C@@H](O)[C@@H](O)[C@@H]2[C@@H]3C(=O)N(C[C@@H]4CCCO4)C(=O)[C@@H]3CC[C@H]12)OCc1ccccc1`, the z-score in assay [1] was 0.801 (inactive); in [3], 1.35 (inactive); in [4], 0.278 (inactive); in assay [5], 0.284 (inactive); in assay [6], 0.404 (inactive); in assay [7] it was -0.249. Further, the z-score in assay [8] is -0.92 (inactive); in [9] it was 0.0865 (inactive); in [10], -0.165; in assay [11], -0.0032; in [12] it was -0.0428; in [13], -0.718. Further, the z-score in [14] is 0.338; in assay [15] it was -0.0238; in [16], -0.249; in assay [17], -0.0601 (inactive); in [18] it was 0.536; in assay [19], -0.853. For the same compound, in assay [20], the z-score was -0.714 (inactive). In assay [2], this compound yielded a composite z-score of 0.318.

For the compound `CO[C@@H]1COC(=O)[C@H](CCSC)NC(=O)CC=C[C@@H](C)COC(=O)[C@H](C)NC(=O)CC=C[C@H]1C`, the z-score in assay [1] is 0.675 (inactive); in assay [3] it was -0.0455 (inactive); in [4], 0.327 (inactive); in assay [5], 0.033 (inactive); in assay [6], 0.353 (inactive); in assay [7], 0.399. Besides, the z-score in assay [8] is -0.906 (inactive); in assay [9], -0.0183 (inactive); in assay [10] it was 0.0788; in assay [11], 0.205; in assay [12] it was 0.0719; in [13] it was 0.677. The z-score is 0.174 in assay [14]; -0.0512 in assay [15]; 0.381 in assay [16]; -0.225 (inactive) in assay [17]; -0.226 in assay [18]; 2.32 in assay [19]. Further, the z-score in assay [20] was 0.767 (inactive). Besides, the composite z-score in assay [2] was -0.231.

For the compound `CCOC(=O)[C@H](Cc1ccccc1)NC(=O)CCC1CC(OC(=O)NCc2cccc3ccccc23)CC2(CCCC(COC(=O)NCC(c3ccccc3)c3ccccc3)O2)O1` (stereo not given in full), the z-score is -0.0812 (inactive) in [1]; 9.16 (active) in assay [3]; 1.24 (inactive) in assay [4]; -1.06 (inactive) in [5]; -0.343 (inactive) in assay [6]; 0.704 in assay [7]. The z-score was 0.782 (inactive) in assay [8]; 0.674 (inactive) in assay [9]; 0.347 in [10]; 1.15 in assay [11]; -0.0155 in assay [12]; -0.808 in assay [13]. In addition, the z-score in assay [14] is -3.22; in [15] it was 0.632; in assay [16], 0.353; in assay [17], -0.151 (inactive); in assay [18], -0.107; in assay [19] it was -0.886. For the same compound, the z-score in assay [20] was 1.36 (inactive). Further, the composite z-score in assay [2] is -0.116.

The values above are taken from PubChem BioAssay.
